We go through 10 molecules from the supplement of paper PMC4022240.

± gives the standard deviation.

What all share (assay): peptide microarray binding signal (635 nm), min-max normalized on array (fraction of array maximum); higher = stronger binding
Holding throughout (conditions): peptide region: H3 5-17

For assay [1], the target named is T1, HaloTag-ATRX ADD domain (163-292).
T1 chain: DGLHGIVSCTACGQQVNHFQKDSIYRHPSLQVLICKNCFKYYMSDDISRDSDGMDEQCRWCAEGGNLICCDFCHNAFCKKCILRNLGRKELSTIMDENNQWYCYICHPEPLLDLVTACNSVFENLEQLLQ
The method, boiled down:
(§1)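 An Axon GenePix 4000B scanned the arrays at 635 nm for signal and at 532 nm to catch misprints. Those arrays held histone 13-mer peptide–cellulose conjugates printed in triplicate on nitrocellulose with a Cy3 tracer, blocked overnight at 4°C and probed for 1 h at 4°C with biotin-labelled HaloTag reader fusions (10 nM to 1 μM) plus streptavidin-Alexa Fluor 647 or with rabbit histone antibodies (1:10,000 to 1:2,000) plus anti-rabbit Alexa 647. Each binding signal is a triplicate-spot mean intensity, scaled min-max within its library.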

Assay [2] deals with HaloTag-ING2 PHD (mouse Ing2 200-280). The method, boiled down:
as §1

In assay [3] the target is anti-H3K4me3 antibody ab8580. The method, boiled down:
as §1

For assay [4], the target named is anti-H3K9me3 antibody ab8898. The method, boiled down: as §1
Setting [5] is: peptide modifications: H3R8cit, binder concentration: 1:2,000 dilution.
Where [6] appears, read: peptide modifications: H3R8cit, binder concentration: 1:10,000 dilution.
The mark [7] stands for this setting: peptide modifications: H3K14me2, binder concentration: 1:2,000 dilution.
The mark [8] stands for this setting: peptide modifications: H3K14me2, binder concentration: 1:10,000 dilution.
Where [9] appears, read: peptide modifications: H3K9me3 H3T11ph, binder concentration: 1:2,000 dilution.
Where [10] appears, read: peptide modifications: H3K9me3 H3T11ph, binder concentration: 1:10,000 dilution.
Setting [11] is: peptide modifications: H3R8cit H3K9me2, binder concentration: 1:2,000 dilution.
Where [12] appears, read: peptide modifications: H3R8cit H3K9me2, binder concentration: 1:10,000 dilution.
Where [13] appears, read: peptide modifications: H3R8me1 H3K9me2, binder concentration: 1:2,000 dilution.
Setting [14] is: peptide modifications: H3R8me1 H3K9me2, binder concentration: 1:10,000 dilution.
The mark [15] stands for this setting: peptide modifications: H3K9me3 H3K14me2, binder concentration: 1:2,000 dilution.
The mark [16] stands for this setting: peptide modifications: H3K9me3 H3K14me2, binder concentration: 1:10,000 dilution.
The mark [17] stands for this setting: peptide modifications: H3R8me1 H3K9me1, binder concentration: 1:2,000 dilution.
Where [18] appears, read: peptide modifications: H3R8me1 H3K9me1, binder concentration: 1:10,000 dilution.
Where [19] appears, read: peptide modifications: H3K9me3 H3K14me1, binder concentration: 1:2,000 dilution.
Setting [20] is: peptide modifications: H3K9me3 H3K14me1, binder concentration: 1:10,000 dilution.
Setting [21] is: peptide modifications: H3R8cit H3T11ph, binder concentration: 1:2,000 dilution.
The mark [22] stands for this setting: peptide modifications: H3R8cit H3T11ph, binder concentration: 1:10,000 dilution.
[23] abbreviates: peptide modifications: H3R8me1, binder concentration: 1:2,000 dilution.
[24] abbreviates: peptide modifications: H3R8me1, binder concentration: 1:10,000 dilution.

B1: H3 5-17 Q T A Rcit K S T G G K A P R (peptide)
chain: QTARKSTGGKAPR
Regarding B1, the “peptide microarray binding signal” value stood at 0.0063 ± 0.00069 in assay [1] (peptide modifications: H3R8cit, binder concentration: 50 nM); 0.00719 ± 0.0018 in assay [1] (peptide modifications: H3R8cit, binder concentration: 500 nM); 0.0115 ± 0.0029 in assay [2] (peptide modifications: H3R8cit, binder concentration: 10 nM); 0.00574 ± 0.00039 in assay [2] (peptide modifications: H3R8cit, binder concentration: 100 nM); 0.00504 ± 0.0019 in assay [3] (setting [5]); 0.0142 ± 0.0043 in assay [3] (setting [6]). The “peptide microarray binding signal” value came to 0.00642 ± 0.0027 in assay [4] (setting [5]) and 0.00588 ± 0.00093 in assay [4] (setting [6]).

B2: H3 5-17 Q T A R K S T G G Kme2 A P R (peptide)
chain: QTARKSTGGKAPR
B2: the “peptide microarray binding signal” value in assay [1] (peptide modifications: H3K14me2, binder concentration: 50 nM) turned out to be 0.00956 ± 0.00084; in assay [1] (peptide modifications: H3K14me2, binder concentration: 500 nM), 0.0335 ± 0.0014; in assay [2] (peptide modifications: H3K14me2, binder concentration: 10 nM) it was 0.0584 ± 0.011; in assay [2] (peptide modifications: H3K14me2, binder concentration: 100 nM) it was 0.077 ± 0.0071; in assay [3] (setting [7]), 0.044 ± 0.004; in assay [3] (setting [8]), 0.0224 ± 0.0035. Further, the “peptide microarray binding signal” value in assay [4] (setting [7]) was found to be 0.0137 ± 0.00078; in assay [4] (setting [8]), 0.00715 ± 0.00071.

B3: H3 5-17 Q T A R Kme3 S Tph G G K A P R (peptide)
chain: QTARKSTGGKAPR
On to B3, for which the “peptide microarray binding signal” value amounted to 0.00737 ± 0.0032 in assay [1] (peptide modifications: H3K9me3 H3T11ph, binder concentration: 50 nM); 0.00981 ± 0.0012 in assay [1] (peptide modifications: H3K9me3 H3T11ph, binder concentration: 500 nM); 0.00352 ± 0.00053 in assay [2] (peptide modifications: H3K9me3 H3T11ph, binder concentration: 10 nM); 0.00539 ± 0.0012 in assay [2] (peptide modifications: H3K9me3 H3T11ph, binder concentration: 100 nM); 0.00485 ± 0.00012 in assay [3] (setting [9]); 0.00747 ± 0.0029 in assay [3] (setting [10]). Further, the “peptide microarray binding signal” value in assay [4] (setting [9]) stood at 0.215 ± 0.078; in assay [4] (setting [10]), 0.229 ± 0.095.

B4: H3 5-17 Q T A Rcit Kme2 S T G G K A P R (peptide)
chain: QTARKSTGGKAPR
B4: the “peptide microarray binding signal” value turned out to be 0.0094 ± 0.00026 in assay [1] (peptide modifications: H3R8cit H3K9me2, binder concentration: 50 nM); 0.0211 ± 0.0019 in assay [1] (peptide modifications: H3R8cit H3K9me2, binder concentration: 500 nM); 0.0388 ± 0.00083 in assay [2] (peptide modifications: H3R8cit H3K9me2, binder concentration: 10 nM); 0.0648 ± 0.0026 in assay [2] (peptide modifications: H3R8cit H3K9me2, binder concentration: 100 nM); 0.016 ± 0.0013 in assay [3] (setting [11]); 0.0193 ± 0.00081 in assay [3] (setting [12]). For the same molecule, the “peptide microarray binding signal” value in assay [4] (setting [11]) is 0.271 ± 0.036; in assay [4] (setting [12]) it was 0.197 ± 0.037.

B5: H3 5-17 Q T A Rme Kme2 S T G G K A P R (peptide)
chain: QTARKSTGGKAPR
Take B5: the “peptide microarray binding signal” value in assay [1] (peptide modifications: H3R8me1 H3K9me2, binder concentration: 50 nM) stood at 0.00934 ± 0.00073; in assay [1] (peptide modifications: H3R8me1 H3K9me2, binder concentration: 500 nM), 0.0296 ± 0.00077; in assay [2] (peptide modifications: H3R8me1 H3K9me2, binder concentration: 10 nM) it was 0.0501 ± 0.013; in assay [2] (peptide modifications: H3R8me1 H3K9me2, binder concentration: 100 nM), 0.0426 ± 0.0023; in assay [3] (setting [13]), 0.0281 ± 0.0026; in assay [3] (setting [14]), 0.0231 ± 0.00029. Further, the figures for the “peptide microarray binding signal” value in assay [4] (setting [13]) and in assay [4] (setting [14]) were 0.175 ± 0.029 and 0.0879 ± 0.0073, respectively.

B6: H3 5-17 Q T A R Kme3 S T G G Kme2 A P R (peptide)
chain: QTARKSTGGKAPR
As for B6, the “peptide microarray binding signal” value in assay [1] (peptide modifications: H3K9me3 H3K14me2, binder concentration: 50 nM) is 0.0125 ± 0.00061; in assay [1] (peptide modifications: H3K9me3 H3K14me2, binder concentration: 500 nM), 0.0226 ± 0.0018; in assay [2] (peptide modifications: H3K9me3 H3K14me2, binder concentration: 10 nM), 0.0179 ± 0.0015; in assay [2] (peptide modifications: H3K9me3 H3K14me2, binder concentration: 100 nM) it was 0.0366 ± 0.016; in assay [3] (setting [15]) it was 0.117 ± 0.017; in assay [3] (setting [16]), 0.082 ± 0.012. Further, the entries for the “peptide microarray binding signal” value in assay [4] (setting [15]) and in assay [4] (setting [16]) were 0.869 ± 0.044 and 1 ± 0.084, respectively.

B7: H3 5-17 Q T A Rme Kme S T G G K A P R (peptide)
chain: QTARKSTGGKAPR
As to B7, the “peptide microarray binding signal” value in assay [1] (peptide modifications: H3R8me1 H3K9me1, binder concentration: 50 nM) was 0.01 ± 0.0016; in assay [1] (peptide modifications: H3R8me1 H3K9me1, binder concentration: 500 nM), 0.0241 ± 0.0051; in assay [2] (peptide modifications: H3R8me1 H3K9me1, binder concentration: 10 nM), 0.0382 ± 0.016; in assay [2] (peptide modifications: H3R8me1 H3K9me1, binder concentration: 100 nM), 0.0483 ± 0.0026; in assay [3] (setting [17]), 0.0217 ± 0.00038; in assay [3] (setting [18]) it was 0.0201 ± 0.0019. For the same molecule, the “peptide microarray binding signal” value stood at 0.034 ± 0.009 in assay [4] (setting [17]) and 0.0236 ± 0.0018 in assay [4] (setting [18]).

B8: H3 5-17 Q T A R Kme3 S T G G Kme A P R (peptide)
chain: QTARKSTGGKAPR
Consider B8, for which the “peptide microarray binding signal” value amounted to 0.00285 ± 0.00016 in assay [1] (peptide modifications: H3K9me3 H3K14me1, binder concentration: 50 nM); 0.00524 ± 0.00015 in assay [1] (peptide modifications: H3K9me3 H3K14me1, binder concentration: 500 nM); 0.00406 ± 0.00024 in assay [2] (peptide modifications: H3K9me3 H3K14me1, binder concentration: 10 nM); 0.0116 ± 0.00073 in assay [2] (peptide modifications: H3K9me3 H3K14me1, binder concentration: 100 nM); 0.00483 ± 0.00038 in assay [3] (setting [19]); 0.00251 ± 9.7e-05 in assay [3] (setting [20]). The results for the “peptide microarray binding signal” value in assay [4] (setting [19]) and in assay [4] (setting [20]) were 0.175 ± 0.043 and 0.0981 ± 0.043, respectively.

B9: H3 5-17 Q T A Rcit K S Tph G G K A P R (peptide)
chain: QTARKSTGGKAPR
For B9, the “peptide microarray binding signal” value in assay [1] (peptide modifications: H3R8cit H3T11ph, binder concentration: 50 nM) was 0.00404 ± 0.00028; in assay [1] (peptide modifications: H3R8cit H3T11ph, binder concentration: 500 nM), 0.0123 ± 0.0011; in assay [2] (peptide modifications: H3R8cit H3T11ph, binder concentration: 10 nM), 0.0179 ± 0.0072; in assay [2] (peptide modifications: H3R8cit H3T11ph, binder concentration: 100 nM), 0.0242 ± 0.0054; in assay [3] (setting [21]) it was 0.00285 ± 4.3e-05; in assay [3] (setting [22]) it was 0.002511 ± 2.2e-05. In addition, the “peptide microarray binding signal” value in assay [4] (setting [21]) was determined as 0.00142 ± 0.00018; in assay [4] (setting [22]), 0.00115 ± 2e-05.

B10: H3 5-17 Q T A Rme K S T G G K A P R (peptide)
chain: QTARKSTGGKAPR
With B10, the “peptide microarray binding signal” value came out at 0.00589 ± 0.00021 in assay [1] (peptide modifications: H3R8me1, binder concentration: 50 nM); 0.00448 ± 0.00015 in assay [1] (peptide modifications: H3R8me1, binder concentration: 500 nM); 0.0037 ± 7.9e-05 in assay [2] (peptide modifications: H3R8me1, binder concentration: 10 nM); 0.00262 in assay [2] (peptide modifications: H3R8me1, binder concentration: 100 nM); 0.0014 ± 0.00011 in assay [3] (setting [23]); 0.00417 ± 0.00061 in assay [3] (setting [24]). In addition, the “peptide microarray binding signal” value in assay [4] (setting [23]) is 0.00305 ± 0.00038; in assay [4] (setting [24]) it was 0.00755 ± 0.00014.
